Source: PubChem BioAssay
TWEAK-Fn14 inh – blocks TWEAK-Fn14 interaction in a reporter cell assay | AID 1159606 | TWEAK-stimulated Fn14 reporter cells, luciferase luminescence, 8 h | inhibition, % at 10 µM | 360,000 tested, 2% active; in the data active means inhibition above about 50%
PAX8 reporter – PAX8 transcriptional activity inhibition; RMG-I TPO-luciferase reporter, SteadyGlo, 24 h; 360,000 tested, 1.2% active; AID 652154; inhibition, % at 12.6 µM;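 active means mean replicate inhibition at least 60% with every replicate also reaching 60%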;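 further: luciferase light reporting Pax8 driven TPO promoter activity; plate controls were median of neutral control wells for no effect and mitoxantrone controls for full effect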
LMP1 NFkB inh – reduces LMP1-driven NF-kappaB luciferase signal | LMP1-induced NF-kappaB luciferase reporter cells, luminescence | inhibition, % at 12.5 µM | 350,000 tested, 0.69% active; in the data active means inhibition above about 41%;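 further: 0% = neutral control wells and 100% = reference inhibitor control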
LGR2 antag – Drosophila LGR2 receptor signaling inhibition. HEK293 LGR2, CRE-luciferase, bursicon-stimulated, 4 h. inhibition, % at 9.99 µM. AID 720647. 380,000 tested, 0.35% active;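 active means drop in luminescence signal, shown as inhibition above about 50% in the replicate tests, limit read from the data, passing the limit was not always enough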;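 further: agonist challenge used bursicon conditioned medium at about half maximal strength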
EWS-Fli block – blocks EWS/Fli oncoprotein-driven transcription; inhibition, % at 12.6 µM; AID 651661; 350,000 tested, 0.67% active; A673 NR0B1-luciferase reporter, viability-normalised;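 active means mean inhibition of at least 50% after viability correction, with every replicate also passing that limit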;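 further: firefly luciferase signal divided by Alamar Blue viability fluorescence both relative to DMSO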
TROY signal inh – TROY signaling inhibition; inhibition, % at 10 µM; 360,000 tested, 0.98% active; AID 1347056; Q293 LMP1-TROYcd NF-kB luciferase reporter, 4 h;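 active means compounds whose plate-normalised and pattern-corrected inhibition of the luciferase reporter signal at the single screening dose is 50% or more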
The depositor's hits bear a star; ? = inconclusive; . = no result shown; ! = a repeat was not active. Hits are enriched below; roughly 3.1% of the tested compounds scored in any of these assays.

SMILES	TWEAK-Fn14 inh	PAX8 reporter	LMP1 NFkB inh	LGR2 antag	EWS-Fli block	TROY signal inh
COC(=O)c1ccc(C(=O)NC2CCCc3c2cnn3-c2cc(F)cc(F)c2)nc1 (stereo unspecified)	14.3	-6.4	6.4	-3.2	52.8*	-19.5
O=C(OCc1nnc(-c2ccccc2)o1)c1ccc2ccccc2n1	79.1*	.	-5.7	.	.	.
C[C@@H]1CCCCO[C@H](CN(C)CC2CCCCC2)[C@H](C)CN([C@H](C)CO)C(=O)c2cc(NC(=O)Nc3cccc4ccccc34)ccc2O1	.	5.4	.	-5.5	86.7*	.
COc1ccc(/C=C2\C(=O)ON=C2c2ccccc2)cc1	0.2	-58.8	-4.0	-13.1	22.2	-61.8
COCC(=O)N1CC(=O)N2[C@H](C1)[C@H](c1ccc(-c3cccnc3)cc1)[C@@H]2CO	.	.	.	-3.1	6.5	.
COc1ccc(NC(=O)N2C3CCCC2CC(NC(=O)C2CC2)C3)cc1 (stereo unspecified)	77.0*	-15.9	-4.7	1.2	4.6	-1.6
CCOC(=O)c1cnc2ccccc2c1Nc1ccc2c(c1)OCCO2	91.9*	-5.6	14.4	1.1	-13.3	77.0*
COC(=O)C[C@@H]1CC[C@H]2[C@@H](COc3ccc(NC(=O)c4cscn4)cc3C(=O)N2C)O1	.	-7.2	.	5.5	-13.5	.
C[C@H](CO)N1C[C@H](C)[C@H](CN(C)Cc2ccncc2)Oc2ncc(C#Cc3ccncc3)cc2C1=O	.	.	.	-18.4	-3.2	.
O=C(Nc1cccc(F)c1)N1CC(=O)N2[C@H](C1)[C@@H](c1ccc(Br)cc1)[C@@H]2CO	.	0.0	.	-5.1	0.7	.
COc1ccc(CNC(=O)c2ccc3ccccc3n2)cc1OC	53.7*	19.8	9.1	2.6	26.5	6.7
COc1ccc(N2CCN(C(=O)Cc3csc(NC(=O)Nc4ccccc4OC)n3)CC2)cc1	28.2	32.3	13.9	-5.0	4.8	16.8
O=C(c1ccccc1F)N1CC[C@@H]2[C@H](CO)Nc3ccc(C#Cc4ccccc4)cc3[C@@H]21	.	-2.2	.	-0.6	-8.4	.
Cc1cccc(NS(=O)(=O)c2cc(C(=O)OC(C)C(=O)NCc3ccc4c(c3)OCO4)ccc2C)c1 (stereo unspecified)	52.8*	16.3	5.1	16.4	-3.7	29.3
C[C@@H]1CCCCO[C@@H](CN(C)Cc2ccccc2)[C@H](C)CN([C@H](C)CO)C(=O)c2cc(NC(=O)Cc3ccccc3)ccc2O1	.	3.1	.	-8.1	6.3	.
C/C=C/c1ccc2c(c1)O[C@@H](CN(C)C(=O)C1CC1)[C@H](C)CN([C@@H](C)CO)S2(=O)=O	.	.	.	7.2	-2.8	.
CO[C@@H]1CN(C)C(=O)c2cc(NS(C)(=O)=O)ccc2OC[C@@H](C)N(CC2CCCCC2)C[C@H]1C	.	.	.	6.9	-8.0	.
Cc1sc2ncnc(N3CCC(C(=O)N(C)CC(=O)Nc4cccc(F)c4)CC3)c2c1C	65.0*	-3.8	28.9	?	9.7	41.2
COc1ccc(-c2csc(NC(=O)c3ccc(OCC(=O)N4CCOCC4)c(OC)c3)n2)cc1	46.4	34.6	-1.9	91.5*	0.3	36.7
O=C(Nc1cccc(Cl)c1)Nc1csc([N+](=O)[O-])c1	71.5*	98.8*	21.4	26.2	19.0	38.1
CN1C(=O)c2cc(NC(=O)Nc3ccccc3F)ccc2OC[C@H]2O[C@@H](CC(=O)O)CC[C@@H]21	.	-11.2	.	8.3	0.5	.
C[C@H](CO)N1C[C@H](C)[C@H](CN(C)Cc2ccc(-c3ccccc3)cc2)Oc2ccc(NS(=O)(=O)c3ccc(F)cc3)cc2CC1=O	.	112.8*	.	-4.5	-14.3	.
N#C/C(=N\Nc1ccc(S(=O)(=O)N2CCCCCC2)cc1)C(N)=S	67.7*	-25.1	-3.0	-19.6	-4.0	49.1
C=CCN=C1NC(CCc2ccccc2)C(C(=O)OC)=C(C)N1Cc1ccccc1C(F)(F)F (stereo unspecified)	.	4.2	.	13.6	13.2	.
COCC1CCN(C(=O)c2cc(COc3ccc(F)cc3Cl)on2)C1 (stereo unspecified)	94.0*	-55.5	-5.2	-29.1	-42.8	-46.7
SMILES	TWEAK-Fn14 inh	PAX8 reporter	LMP1 NFkB inh	LGR2 antag	EWS-Fli block	TROY signal inh
C[C@@H]1CN([C@@H](C)CO)C(=O)c2cc(NS(=O)(=O)c3cccs3)ccc2O[C@@H](C)CCCCO[C@@H]1CN(C)CC1CCCCC1	.	-6.8	.	1.6	3.6	.
C[C@H]1CCCCO[C@@H](CN(C)S(=O)(=O)c2cn(C)cn2)[C@@H](C)CN([C@@H](C)CO)C(=O)c2cc(NC(=O)CCC(F)(F)F)ccc2O1	.	-7.8	.	-0.8	-7.2	.
CCN=c1scc(-c2ccccc2)n1/N=C/c1ccccn1	91.7*	.	3.7	.	.	77.4*
C=CCN=c1scc(-c2ccc(F)cc2)n1/N=C/c1ccccn1	-6.4	-69.5	-11.2	-57.4	-123.0	-8.5
O=C(O)/C=C/c1cn(Cc2ccccc2)nc1-c1ccccc1	-9.4	.	2.0	5.2	.	-10.0
C=CCNC(=O)[C@@H]1[C@H]2C(=O)O[C@H](c3ccccc3)[C@H](c3ccccc3)N2[C@H](c2ccccc2OCCO)[C@@]12C(=O)N(C(=O)OCCOC)c1ccc(C#CC3=CCCCC3)cc12	.	68.0*	.	.	11.2	.
CC(=NNc1nc2ccccc2s1)c1ccncn1	0.8	-0.3	68.1*	-11.1	-51.3	-9.0
CC(C)NC(=O)Nc1cccc2c1O[C@@H](CN(C)S(C)(=O)=O)[C@H](C)CN([C@H](C)CO)C2=O	.	5.8	.	12.8	3.3	.
COc1ccc(OCc2cccc(C(=O)Nc3cc(C)on3)c2)cc1	14.3	95.9*	80.7*	.	.	-55.9
COc1ccc2c3c(n(C)c2c1)[C@H](CO)N(C(=O)c1cnccn1)CC31CCN(C(=O)c2ccncc2)CC1	.	.	.	-5.4	-6.3	.
COc1ccc(-n2nc([N+](=O)[O-])c(=NCc3cccnc3)n2O)cc1	-0.8	145.9*	-2.3	.	-8.2	1.3
Cc1ccc(S(=O)(=O)Nc2ccc3c(c2)CC(=O)N([C@@H](C)CO)C[C@@H](C)[C@H](CN(C)Cc2ccc(C(=O)Nc4ccccc4N)cc2)O3)cc1	.	-0.7	.	-17.5	45.9	.
CCOC(=O)N1CCN(c2cc(NCCO)c([N+](=O)[O-])c3nonc23)CC1	-15.3	-6.0	-3.7	2.2	7.1	-14.3
COc1ccc(CCNc2ncnc3sccc23)cc1OC	50.1*	76.9*	8.8	9.4	2.3	37.8
Cc1cccc(-n2c(-c3csc(C)c3C)n[nH]c2=S)c1	92.1*	-9.8	-3.6	0.6	-3.2	3.3
CCC(=O)Nc1ccc2c(c1)OC[C@@H](C)N(C(=O)COC)C[C@H](C)[C@H](OC)CN(C)C2=O	.	-8.1	.	3.5	-1.0	.
COc1cccc(-c2ccc3c(c2)[C@@H]2[C@@H](CCN2S(=O)(=O)c2cccc(OC)c2)[C@H](CO)N3)c1	.	73.4*	.	-0.1	-0.3	.
Cc1cc[n+](-c2[nH]c(=O)sc2/C=N/N=C(\[O-])c2ccccc2)cc1	8.6	5.7	-27.9	-11.0	-7.0	-9.2
CC(=O)Nc1ccc(NC2=C(Cl)C(=O)c3ccccc3C2=O)cc1	.	-6.4	.	55.8*	46.6	.
COc1ccc(NC(=O)N(C)C[C@@H]2Oc3ccc(NC(=O)Nc4ccc(C(F)(F)F)cc4)cc3C(=O)N([C@@H](C)CO)C[C@@H]2C)cc1	.	4.7	.	4.3	-7.4	.
Cc1cc[n+](-c2[nH]c(=O)sc2/C=N/N=C(\[O-])c2ccncc2)cc1	-6.5	-10.2	70.5*	-5.4	.	-8.0
CCOC(=O)c1cccc(NC(=O)c2ccc3c(c2)OCO3)c1	-30.6	-107.3	-19.6	-61.4	70.9*	-32.2
O=C(c1n[nH]c(=O)c2ccccc12)N1CCOCC1	56.6*	.	-3.4	.	.	.
Cc1ccc(-c2nc(-c3ccccn3)no2)cc1Cl	103.7*	80.8*	68.0*	.	.	82.1*
Cc1sc2nc(SCC(=O)Nc3ccc(Cl)c(C(=O)O)c3)[nH]c(=O)c2c1C	52.4*	-80.2	1.8	12.1	-22.4	24.7
